# In the library only some 19% were active in any assay of this set; here they are far more common.
# Giardia killer = Giardia lamblia killing | 0.15% of 340,000 active | activity change, % at 7.66 µM, hits read low | AID 540267 | Giardia lamblia trophozoite viability; in the data active = activity change below about -80%; inconclusive = between about -30% and that limit;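 also: parasites exposed to compound for two days anaerobically before the ATP read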
#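 Compounds were tested on trophozoites seeded at 100 cells/well and held 48 hrs at 37 deg C anaerobically. An ATP-based luminescent kit measured the remaining live cells.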
# TDP1 block = inhibitors of human tyrosyl-DNA phosphodiesterase TDP1. recombinant TDP1, AlphaScreen DNA substrate cleavage. Potency, µM (titrated, usually from 130 µM), hits mostly inhibitors. 0.28% of 350,000 active; also: nearly all actives have a fitted effect of over 40% in size
# Target sequence (Q9NUW8 whole entry, looked up): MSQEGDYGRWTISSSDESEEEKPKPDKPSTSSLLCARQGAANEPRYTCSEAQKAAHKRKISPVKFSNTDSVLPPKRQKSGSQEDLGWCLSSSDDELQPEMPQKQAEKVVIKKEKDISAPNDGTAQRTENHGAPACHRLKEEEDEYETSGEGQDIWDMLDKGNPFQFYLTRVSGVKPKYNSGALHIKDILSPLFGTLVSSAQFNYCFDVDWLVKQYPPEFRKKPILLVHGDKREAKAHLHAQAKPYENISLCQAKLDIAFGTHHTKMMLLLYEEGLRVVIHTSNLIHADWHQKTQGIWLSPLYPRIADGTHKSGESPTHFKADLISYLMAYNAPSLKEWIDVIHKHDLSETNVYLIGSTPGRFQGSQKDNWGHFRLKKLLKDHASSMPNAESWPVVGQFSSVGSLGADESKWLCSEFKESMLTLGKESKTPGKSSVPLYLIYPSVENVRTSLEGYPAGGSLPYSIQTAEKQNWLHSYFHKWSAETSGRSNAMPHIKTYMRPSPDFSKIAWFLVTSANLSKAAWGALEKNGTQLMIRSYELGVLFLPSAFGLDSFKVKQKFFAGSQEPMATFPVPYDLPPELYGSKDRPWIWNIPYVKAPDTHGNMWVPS
#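 Enzyme-compound mixtures sat 15 min at room temperature, followed by a 5 min reaction with 15 nM final substrate and 10 min with AlphaScreen beads. Recombinant human Tdp1 was used at 1 nM final.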
# TDP1 cell CPT = DT40-hTDP1 cell growth loss with CPT | chicken DT40 Tdp1-/-;hTDP1 cells + 20 nM CPT, ATP luminescence, 48 h | Potency, µM (doses to about 46.2 µM), usual class: inhibitors | 12% of 420,000 active | AID 686979; also: nearly all actives have a fitted effect of over 55% in size
#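 Cell growth measured by CellTiter-Glo luminescence after a minimum 48 h, 37 C compound exposure with 20 nM CPT in Tdp1-knockout DT40 cells stably expressing hTDP1, seeded 400/well; qHTS titration format.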
# IL-1B inflam inh = blocks inflammasome-driven IL-1 beta release; activity change, % at 57.5 µM; 4.7% of 360,000 active; AID 743279; THP-1 LPS/ATP IL-1B secretion, AlphaLISA, 16 h; stronger effect = lower value; in the data active = activity change below about -50%; inconclusive = mostly about -30% to -49%
#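 Secreted IL-1B measured by AlphaLISA bead assay after 16 h compound exposure of THP-1 cells; compounds (final up to 57.5 uM) added 1 h before LPS (250 ng/mL) and ATP (1.25 mM) stimulation; lower signal means less secretion.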
# ELG1 DNA repair = inhibitors of ELG1-dependent DNA repair in HEK293T cells; 2.3% of 330,000 active; AID 504467; HEK293T ELG1-luciferase reporter, luminescence, 16 h; DNA damage induced by 5-fluorouridine; Potency, µM (series often up to 46.1 µM), hits mostly inhibitors; also: nearly all actives have a fitted effect of over 55% in size
#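 In this reporter screen, reduction of luminescence relative to DMSO vehicle indicated activity. Compounds and 5-fluorouridine were added together to 2,000 cells per well, incubated for 16 hr at 37 °C, then developed with ONE-Glo.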
# DT40 TDP1 no CPT = qHTS for Inhibitors of human tyrosyl-DNA phosphodiesterase 1 (TDP1): qHTS in cells in absence of CPT; DT40 Tdp1-/- hTDP1 cells, no CPT, ATP luminescence, 48 h; Potency, µM (doses to about 46.2 µM), usual class: inhibitors; 15% of 420,000 active; also: nearly all actives have a fitted effect of over 55% in size
#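 Chicken DT40 Tdp1-/- cells stably complemented with human TDP1 were seeded at 400 cells/well with DMSO in place of 20 nM camptothecin. After compound pinning, cells grew at least 48 hr at 37 °C; viability read by CellTiter-Glo luminescence.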
# Numbers stand for hits; – = inactive; ? = inconclusive; · = not tested or not shown; [ ] = dose if it differs, or a comment. Unless noted, calls follow the shape of the dose curve; as a rule, active = well fitted curve in the direction sought with a large enough effect; inconclusive = small, poorly fitted or top-dose-only effect, or another doubt; inactive = no such curve, though single readings can be large; an effect the other way counts as inactive or inconclusive.
SMILES,Giardia killer,TDP1 block,TDP1 cell CPT,IL-1B inflam inh,ELG1 DNA repair,DT40 TDP1 no CPT
CC(=O)Nc1cccc(NC(=O)c2cc3ccccc3o2)c1,–,–,16µM,–,?,21µM
COc1cccc(NC(=O)CNS(=O)(=O)c2ccc(Cl)cc2)c1,–,–,–,–,–,–
CCc1ccc(C(=O)Nc2cccc(-c3nc4cc(C(C)C)ccc4o3)c2)cc1,·,–,·,·,·,·
CC(NS(=O)(=O)/C=C/c1ccccc1)c1ccccc1 (centres undefined),–,–,–,–,–,–
Cc1nnc(N2CCCC(C(=O)NCc3ccccc3F)C2)c2nn(-c3ccccc3)c(C)c12 (centres undefined),–,–,?,–,–,–
Cc1nc2ccc(C(=O)NC(C)(C)C)cn2c1N(C)C(=O)CCc1ccccc1,·,·,–,–,·,–
Cc1ccnc(NC(=O)c2ccccc2NC(=O)C(C)(C)C)c1,–,–,18µM,–,?,16µM
COc1ccc(NC(=O)C(c2ccc(OC)cc2)N(Cc2ccco2)C(=O)CC2NC(=O)NC2=O)cc1 (centres undefined),–,–,–,–,–,–
CCn1c(=O)c([N+](=O)[O-])c(Cl)c2ccccc21,–,–,2.9µM,-96,–,2.6µM
O=c1cc(CN2CCN(C/C=C/c3ccccc3)CC2)c2cc(O)ccc2o1,–,–,?,-54.0,–,?
O=[N+]([O-])c1cccc2c(S(=O)(=O)N3CCOCC3)cccc12,?,20µM,?,–,–,?
CC(NCC(O)COCc1ccc(Cl)cc1)c1ccccc1 (centres undefined),–,–,?,-59,–,?
Cc1ccc(C(=O)N(CCN2CCCCC2)CC2CCCN(C3CCCC3)C2)s1 (centres undefined),–,–,?,–,?,20.6µM
COC(=O)c1csc(C(=O)c2c[nH]c3ccccc23)n1,·,–,·,·,·,·
CCN1/C(=C2\OC(=S)N(C)C2=O)Sc2ccccc21,–,–,–,–,?,–
O=c1c(-c2ccco2)[n+]([O-])c2ccccc2n1OCc1ccccn1,–,–,–,–,–,–
O=C(c1ccc2c(c1)N(Cc1cccc(Cl)c1)C(=O)c1ccccc1S2(=O)=O)N1CCCCC1,·,–,16.4µM,·,·,?
COc1ccc2c(c1OC)C(Cc1ccccc1)N1CCc3cc4c(cc3C1=C2)OCO4 (centres undefined),·,–,2.99µM,·,·,3.76µM
C=CCn1c(SCC(=O)Nc2c(C)n(C)n(-c3ccccc3)c2=O)nc2scc(-c3ccccc3)c2c1=O,–,–,?,–,23µM,?
CC1CCCCN1CCCNC(=O)CCCN1C(=O)c2cccnc2Sc2ccccc21 (centres undefined),–,–,–,–,–,–
COc1ccc(Cl)cc1S(=O)(=O)Nc1cccc(-c2ccc(N3CCOCC3)nn2)c1,·,–,?,·,·,?
CCN(CC)C(=O)[C@H]1C[C@H](CC(=O)NCC23CC4CC(CC(C4)C2)C3)C(=O)N2CCc3c([nH]c4ccc(Cl)cc34)[C@]12C,–,–,16µM,-69,?,18µM
Cc1cc(O)ccc1Nc1nc(-c2cccs2)cs1,–,–,–,-84.1,?,–
C(=N\Nc1nc2ccccc2[nH]1)/c1ccccc1,–,–,?,-94.5,?,?
COc1ccc(CNC(=O)c2ccc(-c3cnn(C)c3)c3ccoc23)cc1OC,·,·,–,–,·,?
SMILES,Giardia killer,TDP1 block,TDP1 cell CPT,IL-1B inflam inh,ELG1 DNA repair,DT40 TDP1 no CPT
CCOC(=O)C1(Cc2cccc(Cl)c2)CCCN(C(=O)CCSC)C1 (centres undefined),–,–,?,–,–,?
CN(CC(=O)Nc1cccc(F)c1)C(=O)c1cc(S(=O)(=O)N2CCN(c3ccccc3)CC2)ccc1Cl,–,–,16µM,–,?,13µM
O=C(Nc1nc2ccc(S(=O)(=O)N3CCCC3)cc2s1)C1CCCCC1,–,–,2.6µM,–,?,4.6µM
CCOC(=O)CSc1nc(-c2ccccc2)cc(C(F)(F)F)c1C#N,·,·,–,·,·,–
Cc1cc(C)c(S(=O)(=O)NCCc2cc3ccc(C)c(C)c3[nH]c2=O)c(C)c1,–,–,?,–,–,18.4µM
Cc1ccc(C)c(NS(=O)(=O)c2ccc(OCC(=O)NCc3ccco3)cc2)c1,–,–,?,–,?,23µM
COc1ccc(C)cc1N(CC(=O)N1CCCCCC1)S(=O)(=O)c1ccccc1,–,·,?,–,–,?
Cc1ccc(-c2nc3cc(NC(=O)c4cc5ccccc5o4)ccc3o2)cc1Cl,·,·,–,·,·,?
Cc1ccc(S(=O)(=O)/N=C2\C(=O)c3ccccc3C([O-])=C2n2cc[n+](CCC(C)C)c2)cc1,–,–,16µM,–,–,16µM
Cc1noc(C)c1CSCC(=O)N(C)CC(=O)Nc1ccc(Cl)cc1,–,–,?,–,?,?
CC1=C(C(=O)OC2CCCCCCC2)C(c2ccc(O)cc2)NC(=O)N1 (centres undefined),–,–,?,-55,–,?
Cc1ccc(NC(=O)c2cnc(SCC(=O)Nc3cc(C)on3)n(C)c2=O)cc1,·,–,–,·,·,–
O=c1c2ccccc2nc2sc(Nc3cccc(C(F)(F)F)c3)nn12,·,–,–,·,·,–
COc1cc(NC(=O)N2CCc3nc(Nc4cc(Cl)cc(Cl)c4)ncc3C2)cc(OC)c1OC,·,·,23µM,?,·,?
COc1cccc(-c2c(-c3ccccc3OC)ncn2Cc2cccc(-c3ccccc3)c2)c1,·,·,8.2µM,?,·,12µM
Cc1cccc(N2CCN(C(=O)c3cccc(N4CCCC4=O)c3)CC2)c1C,–,–,?,?,?,?
O=C1c2ccccc2C(=O)N1CCCCN(C(=O)c1cc2ccccc2oc1=O)c1ccc(F)cc1F,–,–,?,–,–,?
C/C(=N\NC(=O)c1nnn(-c2nonc2N)c1CSc1ccc(Cl)cc1)c1cccnc1,–,–,?,–,–,–
Cc1c(O)ccc2c(-c3ccccc3)cc(=O)oc12,–,·,13µM,–,?,14.6µM
CC(C)Cn1c(=O)c2ccccc2n2c(CCC(=O)N3CCN(c4ccccc4)CC3)nnc12,·,–,?,·,·,16.4µM
COC(=O)C[C@H](NC(=O)Cn1cnc2c(SC)nc(N)nc21)C(=O)OC,–,–,–,–,–,–
Cc1ccc(-c2ccnc3nc(-n4cccc4)nn23)o1,–,–,15µM,–,–,21µM
COc1ccc(C(C)(C)C)cc1NC(=O)c1[nH]c(C)c(C(C)=O)c1C,–,–,–,–,5.8µM,16µM
Cc1ccccc1OCCn1cc(C(=S)N2CCCC2)c2ccccc21,–,·,?,–,·,?
COc1ccc(CNc2ncnc3ccc(-c4c(C)noc4C)cc23)c(OC)c1,·,·,–,·,·,?
Cc1ccc(C(C)C)c(OCC(=O)N2CCN(c3ncccn3)CC2)c1,–,–,–,–,–,?
COC(=O)c1ccc(C(=O)OC)c(NC(=O)CN2CCN(c3ccccc3OC)CC2)c1,–,–,?,–,?,25.9µM
CN(C)C(=O)CSc1nnc(-c2cc(-c3cccs3)nc3ccccc23)o1,–,–,–,-60,12µM,18µM
COc1cccc(CNC(=O)c2sc3nc4n(c(=O)c3c2C)CCC4)c1,·,–,?,·,·,?
